Usually AC50 stands for the concentration at which the activity in the assay is half-maximal.

SMILES strings stand for the structures. Inconclusive results are not listed. Some compounds were tested as several samples or in several runs, with calls that do not always agree. Active and inactive are the calls of the source. The calls were made as follows: active = hit-call score of the fitted dose curve at least 0.9, where 1 is the maximum; inconclusive = response in the unintended direction; inactive = score below 0.9.

Data on 29 compounds can be found in PubChem BioAssay (EPA / NIEHS).

Chain of Peroxisome proliferator-activated receptor gamma (Homo sapiens) (P37231 whole entry, looked up): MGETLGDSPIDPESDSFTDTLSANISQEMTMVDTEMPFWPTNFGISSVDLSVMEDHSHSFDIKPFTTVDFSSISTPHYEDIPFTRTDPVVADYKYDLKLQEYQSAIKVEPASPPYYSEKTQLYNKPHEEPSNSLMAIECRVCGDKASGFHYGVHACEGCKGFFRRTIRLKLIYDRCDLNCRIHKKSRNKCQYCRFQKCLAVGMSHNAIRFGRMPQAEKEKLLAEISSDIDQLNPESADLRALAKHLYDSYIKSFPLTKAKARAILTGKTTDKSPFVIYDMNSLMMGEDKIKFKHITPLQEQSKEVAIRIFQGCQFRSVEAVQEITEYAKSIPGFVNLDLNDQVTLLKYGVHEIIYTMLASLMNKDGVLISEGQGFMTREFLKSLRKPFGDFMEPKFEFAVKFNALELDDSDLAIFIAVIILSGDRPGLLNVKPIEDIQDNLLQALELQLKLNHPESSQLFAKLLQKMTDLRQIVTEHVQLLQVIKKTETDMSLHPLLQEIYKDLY

The target in the experiment is Peroxisome proliferator-activated receptor gamma (Homo sapiens) (UniProt P37231). Kind of experiment: NVS_NR_hPPARg: NovaScreen (NVS) Nuclear Receptor Binding Assay for human Peroxisome Proliferator-activated Receptor gamma (PPARg) (AID 2283370). The protocol:
NVS_NR_hPPARg is a biochemical, single-readout assay that uses extracted gene-proteins in a cell-free assay. Measurements were taken 2 hours after chemical dosing in a 384-well plate.NVS_NR_hPPARg is one of one assay component(s) measured or calculated from the NVS_NR_hPPARg assay. It is designed to make measurements of fluorescent polarization, a form of binding reporter, as detected with fluorescence polarization signals by Fluorescence Polarization technology.Data from the assay component NVS_NR_hPPARg was analyzed into 1 assay endpoint. This assay endpoint, NVS_NR_hPPARg, was analyzed in the positive analysis fitting direction relative to DMSO as the negative control and baseline of activity. Using a type of binding reporter, loss-of-signal activity can be used to understand changes in the binding as they relate to the gene PPARG. Furthermore, this assay endpoint can be referred to as a primary readout, because the performed assay has only produced 1 assay endpoint. To generalize the intended target to other relatable targets, this assay endpoint is annotated to the nuclear receptor intended target family, where the subfamily is non-steroidal.
Binding assays used specific radioligands (tritiated, iodinated) with non-radioactive competitive displacement ligands in agonist or antagonist protocols (as indicated) and various reference compounds and inhibitors to titrate specific binding to receptors and transporters. Most enzyme assays (CYPs, kinases, phosphatases, proteases, HDACs) used recombinant protein and specific substrates (fluorescence mostly, some colorimetric and radioactive) and inhibitors, followed by a biochemical separation of substrate and product. All assays for the biochemical HTS were initially run in duplicate at a single concentration (10 uM for CYP450 assays and 25 uM for all others). […] Each assay was run with positive and negative controls, and concurrent controls on every plate. The follow-up (secondary) screen tested active chemical-pairs in concentration series, as well as a few additional assays not tested in the primary screen, some selected negative inactives, and several cases re-run in the concentration series for confirmatory purposes.
Take `N[C@@H](Cc1cc(I)c(Oc2ccc(O)c(I)c2)c(I)c1)C(=O)O`: the concentration at half-maximal activity (AC50) is 32.3 µM (active) and the compound was classed as inactive. As for `c1ccc(Nc2ccccc2)cc1`, the outcome was inactive. On the same count and under the same terms, for `CCCCOCCOCCOCc1cc2c(cc1CCC)OCO2` the value was “inactive”.

In the case of `CCN(CC)C(=O)c1cccc(C)c1`, the compound was called inactive.

For `O=C(c1ccc(O)cc1O)c1ccc(O)cc1O`, the AC50 was 40.4 µM (active) and the result was inactive. Regarding `COC(=O)c1ccccc1C(=O)O`, the result was inactive. Regarding `C=CCOC(Cn1ccnc1)c1ccc(Cl)cc1Cl` (configuration not stated), the compound was called inactive. The same measure, in the same setting: the same measure for `CCOC(=O)[C@H](C)Oc1ccc(Oc2nc3ccc(Cl)cc3o2)cc1`: “inactive”. The same measure, in the same setting: for `N#CSCSc1nc2ccccc2s1` the value was “inactive”; for `CCCN(CCC)c1c([N+](=O)[O-])cc(C(F)(F)F)c(N)c1[N+](=O)[O-]`, “inactive”; for `CCOC(=O)C(C)Oc1ccc(Oc2nc3ccc(Cl)cc3o2)cc1` (configuration not stated), “inactive”.

As for `C#C[C@]1(O)CC[C@H]2[C@@H]3CCC4=CC(=O)CC[C@@H]4[C@H]3CC[C@@]21CC`, the outcome was inactive. Consider `O=C(O)C1(C(=O)Nc2ccc(Cl)cc2Cl)CC1`, for which the AC50 is 8.65 µM (active). In the case of `C[C@]12CC[C@@H]3c4ccc(O)cc4C[C@@H](CCCCCCCCCS(=O)CCCC(F)(F)C(F)(F)F)[C@H]3[C@@H]1CC[C@@H]2O` (some centres not stated), the outcome was inactive. Regarding `CC(=O)[C@H]1CC[C@H]2[C@@H]3CCC4=CC(=O)CC[C@]4(C)[C@H]3CC[C@]12C`, the AC50 is 4.07 µM (active) and the result was inactive. Turning to `O=C(O)c1ccccc1`, the outcome was inactive. Still for that read-out and setting: for `Oc1ccc(C(c2ccc(O)cc2)C(Cl)(Cl)Cl)cc1` the value was “inactive”; for `CC(C)CCCCCCc1ccc(O)cc1`, “inactive”. As for `COc1nc(C)nc(NC(=O)NS(=O)(=O)c2ccccc2OCCCl)n1`, the compound was classed as inactive.

`CC(C)(c1ccc(O)cc1)c1ccc(O)cc1`: the result was inactive. The same measure, in the same setting: for `CCC(C)OC(=O)N1CCCCC1CCO` (configuration not stated) the value was “inactive”. For `S=C(S)NCCNC(=S)S.[Mn+2].[S-]C([S-])=NCCN=C([S-])[S-].[Zn+2]`, the compound was called inactive.

As to `O=C(c1ccccc1)C1CCCCC1`, the compound was called inactive.

As to `CCCN(CCC)C(=O)SCC`, the outcome was inactive. On to `CCCCC(CC)CN1C(=O)C2C3C=CC(C3)C2C1=O` (configuration not stated), for which the result was inactive. `O=C(Nc1ccc([N+](=O)[O-])cc1Cl)c1cc(Cl)ccc1O`: the compound was classed as inactive. On the same count and under the same terms, for `CCOC(=O)COc1cc(-n2ncc(C(F)(F)F)c(C)c2=O)c(F)cc1Cl` the value was “inactive”; for `C#CCOC(=O)[C@@H](C)Oc1ccc(Oc2ncc(Cl)cc2F)cc1`, “inactive”. Same read-out and setting: for `CC(=O)S[C@@H]1CC2=CC(=O)CC[C@]2(C)[C@H]2CC[C@@]3(C)[C@@H](CC[C@@]34CCC(=O)O4)[C@H]12` the value was “inactive”.
